Screening results as filed in PubChem BioAssay.
Sampled rows, rich in hits. Any-hit rate of the full collection: about 19%.
IL-1B inflam inh: qHTS for Inhibitors of Inflammasome Signaling: IL-1-beta AlphaLISA Primary Screen. activity change, % at 57.5 µM. 4.7% of 360,000 active. THP-1 LPS/ATP IL-1B secretion, AlphaLISA, 16 h; stronger effect = lower value; in the data active means activity change below about -50%; inconclusive means mostly about -30% to -49%
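Secreted IL-1B measured by AlphaLISA bead assay after 16 h compound exposure of THP-1 cells; compounds (final up to 57.5 uM) added 1 h before LPS (250 ng/mL) and ATP (1.25 mM) stimulation; lower signal means less secretion.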
ELG1 repair inh: qHTS screen for small molecules that inhibit ELG1-dependent DNA repair in human embryonic kidney (HEK293T) cells expressing luciferase-tagged ELG1. HEK293T ELG1-luciferase reporter, luminescence, 16 h; DNA damage induced by 5-fluorouridine. Potency, µM (highest dose often 46.1 µM), for inactives: at the top dose activity change, negative = inhibition, most hits filed as inhibitors. 2.3% of 330,000 active; further: potency means the concentration at half of the fitted maximal effect; nearly all actives have a fitted effect of over 55% in size
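Overnight (16 hr) co-exposure of 2,000 cells/well to 5-fluorouridine and compound at 37 °C preceded detection. Luciferase was quantified via ONE-Glo luminescence; loss of signal denotes inhibition.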
HT1080 IDH1KD tx: qHTS for induction of synthetic lethality in tumor cells producing 2HG: qHTS for the HT-1080-IDH1KD cell line | HT-1080 IDH1 knockdown viability, ATP luminescence, 48 h | 2% of 360,000 active | Potency, µM (highest dose often 46.1 µM), for inactives: at the top dose activity, negative = toxicity, usual class: cytotoxic;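 further: potency means the concentration at half of the fitted maximal effect; 0% = DMSO wells and -100% = cell-free medium wells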
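Viability of IDH1-knockdown HT-1080 fibrosarcoma cells was assessed by CellTiter-Glo after 48 h at 37 °C with titrated compound; concentration-effect curves were classified by fit quality and response size.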
DT40 TDP1 no CPT: qHTS for Inhibitors of human tyrosyl-DNA phosphodiesterase 1 (TDP1): qHTS in cells in absence of CPT | Potency, µM (titrated, usually from 46.2 µM), inactives show top-dose activity change, negative = growth inhibition, most hits filed as inhibitors | 15% of 420,000 active | DT40 Tdp1-/- hTDP1 cells, no CPT, ATP luminescence, 48 h; further: potency means the concentration at half of the fitted maximal effect; nearly all actives have a fitted effect of over 55% in size
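Chicken DT40 Tdp1-/- cells stably complemented with human TDP1 were seeded at 400 cells/well with DMSO in place of 20 nM camptothecin. After compound pinning, cells grew at least 48 hr at 37 °C; viability read by CellTiter-Glo luminescence.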
TDP1 cell CPT: qHTS for Inhibitors of human tyrosyl-DNA phosphodiesterase 1 (TDP1): qHTS in cells in presence of CPT. chicken DT40 Tdp1-/-;hTDP1 cells + 20 nM CPT, ATP luminescence, 48 h. Potency, µM (titrated, usually from 46.2 µM), without a hit: top-dose activity change, negative = growth inhibition, most hits filed as inhibitors. 12% of 420,000 active; further: potency means the concentration at half of the fitted maximal effect; nearly all actives have a fitted effect of over 55% in size
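Chicken DT40 Tdp1-/- cells complemented with human TDP1, 400 cells/well, exposed to compounds plus 20 nM camptothecin for at least 48 h at 37 C; viability read as ATP content by CellTiter-Glo luminescence.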
HT1080-NT tox: qHTS for induction of synthetic lethality in tumor cells producing 2HG: qHTS for the HT-1080-NT fibrosarcoma cell line; HT-1080-NT fibrosarcoma viability, CellTiter-Glo ATP luminescence, 48 h; Potency, µM (top dose mostly 46.1 µM), inactives show at the top dose activity, negative = less viability, actives largely listed as cytotoxic; 1.6% of 360,000 active; AID 686970, 2013;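 further: NT is the 2HG producing partner of a matched IDH1 knockdown line; potency means the concentration at half of the fitted maximal effect; 0% = DMSO-treated cells and -100% = media-only wells without cells; nearly all actives have a fitted effect of over 55% in size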
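Luminescent CellTiter-Glo readout after 48 hours of compound exposure at 37 degrees C defined viability of HT-1080-NT cells. Activity was normalized to DMSO wells and cell-free media wells; concentration-response curves were fitted and assigned curve classes.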
Numbers without * were called inactive; ? = inconclusive; · = no result given; [ ] = dose if it differs, or a comment. Unless noted, the call rests on the fitted dose curve; in most records, active means well fitted curve in the direction sought with a large enough effect; inconclusive means small, poorly fitted or top-dose-only effect, or another doubt; inactive means no such curve, though single readings can be large; an effect the other way counts as inactive or inconclusive. Unless noted, on the % scale 0 is the no-effect control and ±100 the full control effect.

SMILES	IL-1B inflam inh	ELG1 repair inh	HT1080 IDH1KD tx	DT40 TDP1 no CPT	TDP1 cell CPT	HT1080-NT tox
CCOC(=O)CON1C(=O)C(C)(C)N(OCC(=O)OCC)C(=O)C1(C)C	10	-5%	13%	-8%	-6%	14%
Cc1cc(C)c(S(=O)(=O)N2CCOC2CNC(=O)C(=O)NCCc2c[nH]c3ccccc23)c(C)c1 (stereo not drawn)	-8	?	-4%	18µM*	26µM*	-16%
CCc1ccc(S(=O)(=O)c2nnn3c2nc(NC2CCCC2)c2sccc23)cc1	·	·	·	?	23µM*	·
CCOc1ccc(S(=O)(=O)N(C)c2ccc(OCC(=O)NCC3CCCCC3)cc2)cc1	?	26µM*	-7%	21µM*	16µM*	-2%
CC(Oc1ccccc1F)C(=O)NNC(=O)c1cccc(S(=O)(=O)N2CCN(C)CC2)c1 (stereo not drawn)	5	6%	16%	-7%	8%	4%
COCCCn1cc(CN2CC(N3CCN(C)CC3)CS2(=O)=O)nn1 (stereo not drawn)	70	·	0%	-29%	-7%	23%
O=C1NC(Cc2ccccc2)c2nc3ccc(Cl)cc3c(=O)n2-c2ccc(Cl)cc21 (stereo not drawn)	·	8%	·	·	·	·
Cn1c(O)c(N=NC(=O)Cn2c(C(F)(F)F)nc3ccccc32)c2ccccc21	11	-23%	9%	13µM*	21µM*	1%
O=C(COc1ccc(Cl)cc1Cl)N1CCCN(C(=O)COc2ccc(Cl)cc2Cl)CC1	-76*	?	?	?	?	-27%
CCc1ccc2occ(CC(=O)Nc3ccc(C)c(C)c3)c2c1	·	·	·	13µM*	?	·
O=C1NC[C@H](CCCCN2CCN(CCC3CCCCC3)C(=O)C2=O)N(CCc2ccc(O)cc2)C1=O	0	·	15%	-4%	-20%	23%
O=C(CC(CC(=O)c1ccc(Br)cc1)c1cccnc1)c1ccc(Br)cc1	10	-27%	13%	15µM*	15µM*	?
COc1ccc(-c2ccc3c(c2)[C@@H]2C[C@H](N(C)C(=O)Nc4ccccc4)[C@H]([C@H](C)O)C(=O)N2CC3)cc1	-8	·	-7%	?	?	-8%
Cc1ccc(S(=O)(=O)NC(Cc2ccccc2)C(=O)O)cc1C (stereo not drawn)	8	14%	18%	4%	1%	10%
CC1=C(C(=O)Nc2ccc(C)cc2C)C(c2ccc(O)cc2)n2nc(SCC(=O)c3ccc(C)cc3)nc2N1 (stereo not drawn)	·	·	·	-13%	-20%	·
CC(C)CNC(=O)c1ccc(NC(=O)c2ccccc2[N+](=O)[O-])cc1	-22	-7%	-3%	-11%	1%	-5%
Cc1cc(C)nc(-n2nc(C)cc2NC(=O)CNC2CCCCC2)n1	-1	15%	-4%	-16%	-15%	-8%
Cc1ccccc1Cn1c(-c2cncs2)nc2ccccc21	-52*	?	-22%	?	?	-20%
CC1(C)C2CCC1(CS(=O)(=O)NCc1ccc(S(N)(=O)=O)cc1)C(=O)C2 (stereo not drawn)	30	-4%	10%	0%	1%	8%
O=C1[C@H]2[C@@H](/C=C/c3ccccc3)N3C(=O)CN(Cc4ccccn4)C(=O)[C@@]3(Cc3ccccc3)[C@H]2C(=O)N1c1ccccc1	0	3%	12%	-4%	1%	0%
CCOc1ccc(C(=O)Nc2ccccc2OCc2cc(=O)n3ccccc3n2)cc1	·	·	·	-15%	-3%	·
O=[N+]([O-])c1ccc(C2=Nn3c(Cn4nnc5ccccc54)nnc3SC2)cc1	-9	?	5%	16µM*	21µM*	-4%
COc1ccc(S(=O)(=O)N2c3cc(C)ccc3OCC2C(C)(C)C)cc1 (stereo not drawn)	24	?	5.8µM*	?	16µM*	5.8µM*
Cc1cc(C)c(NC(=O)CN(CC(=O)O)CC(=O)O)c(C)c1Br	·	·	·	-12%	?	·
Cc1ccc(N(C(=O)c2csnn2)C(C(=O)NC2CCCCC2)c2cccnc2)c(C)c1 (stereo not drawn)	5	-2%	9%	-15%	2%	11%
SMILES	IL-1B inflam inh	ELG1 repair inh	HT1080 IDH1KD tx	DT40 TDP1 no CPT	TDP1 cell CPT	HT1080-NT tox
COc1ccc(-c2ccc(C(=O)NCc3ccccc3)c3occc23)c(C)c1	?	·	?	?	23µM*	?
CC1CCN(CCCCOc2ccccc2Br)CC1	-23	-13%	-6%	?	?	-8%
O=C(CCN1CCc2ccccc2C1)c1ccc2c(c1)OCCO2	0	2%	-8%	3.7µM*	5.8µM*	-7%
O=c1[nH]c(CN2CCN(S(=O)(=O)/C=C/c3ccccc3)CC2)nc2ccccc12	-5	2%	-5%	?	9%	-11%
CC(C)C(=O)Nc1cccc(NC(=S)NC(=O)c2ccccc2Cl)c1	-15	?	-11%	18µM*	?	1%
CCc1cccc(NC(=O)CN(C)S(=O)(=O)c2cccc3cccnc23)c1	-23	?	-1%	16µM*	16µM*	8%
COc1ccc(CCn2c(N3CCN(C)CC3)nc3c2c(=O)[nH]c(=O)n3C)cc1	4	-1%	11%	-17%	-11%	11%
Cc1cc(N2CCN(c3ccc(C(F)(F)F)cc3[N+](=O)[O-])CC2)c2ccccc2n1	-28	?	?	21µM*	?	?
COc1cccc(NC(=O)Nc2nnc(Cc3ccccc3F)s2)c1	17	-1%	?	23µM*	?	-29%
CN(C)c1ccc(CC(=O)N2CCCCC2c2cc(C(=O)Nc3ccccc3Cl)no2)cc1 (stereo not drawn)	-11	·	?	?	-110%	33µM*
CCC(Sc1nc2n[nH]c(C)c2c(=N)n1-c1cc(Cl)ccc1C)C(=O)N1CCOCC1 (stereo not drawn)	-14	-23%	?	12µM*	?	-21%
O=C(COc1ccccc1Cl)Nc1ccc(N2CCCC2)cc1	-12	?	-3%	-10%	-5%	12%
CCC1CCCCN1c1nc(-c2cccc(OC)c2O)nc2ccccc12 (stereo not drawn)	-8	?	-6%	?	?	-25%
Clc1ccc(Cn2ccc3ccccc32)cn1	52	-4%	-25%	-22%	-18%	?
COC(=O)c1c(-c2ccc(N(C)C)cc2)oc2c1C(OC)CCC2 (stereo not drawn)	-10	·	-25%	18µM*	?	-10%
